Compound activity (PubChem BioAssay)
NPSR antag: qHTS Assay for Antagonists of the Neuropeptide S Receptor: cAMP Signal Transduction; AID 1461, 2008; Potency, µM (doses to about 38.3 µM), for inactives: at the top dose activity change, negative = inhibition, hits mostly inhibitors; actives 1% (n = 220,000); CHO-NPSR cells, cAMP TR-FRET, antagonist mode; note: potency is the fitted concentration of half-maximal effect; % is set by controls: 0 for no effect and ±100 for the full control effect; nearly all actives have a fitted effect of over 50% in size
IL2 activator: qHTS of IL-2 Activators | AID 652025, 2013 | IL-2 activation reporter assay, cell-based qHTS; stimulated with anti-CD3/CD4/CD28 beads; in transgenic mouse T cells | activation, % (series mostly up to about 46 µM) | actives 0.065% (n = 360,000); in the data active = activation above about 50%; inconclusive = mostly about 30% to 49%; note: 0% is about no effect
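EGFP and DsRed fluorescence is measured by plate cytometry in unstimulated transgenic mouse T cells exposed to compound for 60 minutes, then stimulated 18 hours at 37 degrees C with anti-CD3/anti-CD4 beads plus anti-CD28.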
PKM2 act: qHTS Assay for Activators of Human Muscle isoform 2 Pyruvate Kinase | purified PKM2, Kinase-Glo ATP luminescence, activation; response scale: 0% is enzyme alone, no compound | Potency, µM (highest dose often 57.5 µM), for the others: at the highest dose activation, hits mostly activators | Pyruvate kinase PKM (Homo sapiens), P14618 | actives 0.34% (n = 260,000) | AID 1631, 2009; note: potency is the fitted concentration of half-maximal effect; % is set by controls: 0 for no effect and ±100 for the full control effect; nearly all actives have a fitted effect of over 55% in size
Target sequence (P14618 whole entry, looked up, canonical isoform): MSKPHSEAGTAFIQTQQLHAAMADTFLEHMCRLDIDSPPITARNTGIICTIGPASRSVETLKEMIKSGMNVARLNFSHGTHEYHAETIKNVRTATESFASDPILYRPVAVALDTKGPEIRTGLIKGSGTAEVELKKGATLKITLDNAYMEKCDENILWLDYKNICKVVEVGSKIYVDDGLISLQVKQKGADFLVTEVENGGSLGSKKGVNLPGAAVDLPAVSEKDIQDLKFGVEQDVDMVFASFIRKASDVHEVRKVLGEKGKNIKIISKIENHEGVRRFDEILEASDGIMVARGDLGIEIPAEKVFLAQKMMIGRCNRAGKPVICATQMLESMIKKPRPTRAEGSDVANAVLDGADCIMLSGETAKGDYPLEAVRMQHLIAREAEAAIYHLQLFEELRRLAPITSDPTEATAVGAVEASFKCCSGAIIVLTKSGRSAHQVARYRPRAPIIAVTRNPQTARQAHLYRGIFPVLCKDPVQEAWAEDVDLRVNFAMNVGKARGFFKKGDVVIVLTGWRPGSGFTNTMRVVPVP
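Purified hPK-M2 (>95%) run at intermediate activity with 0.1 mM ADP and 0.5 mM PEP in 50 mM imidazole pH 7.2, KCl, MgCl2; 1 h room temperature. ATP formed read by Kinase-Glo luminescence; normalized to uninhibited and no-enzyme controls.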
ClpP mod: qHTS Assay for Activators of ClpP; Potency, µM (top dose mostly 57.5 µM), inactives show at the top dose activity change, negative = active; ATP-dependent Clp protease proteolytic subunit (Bacillus subtilis (strain 168)), P80244; purified B. subtilis ClpP, FRET peptide cleavage, 20 min; actives 1.9% (n = 340,000); active = well fitted falling curve with a large enough effect; inconclusive = small, poorly fitted or top-dose-only effect; inactive = no such curve, though single readings can be large or run the other way; note: potency is the fitted concentration of half-maximal effect; the source files actives as falling curves though it sought activators and does not explain the sign; nearly all actives have a fitted effect of over 65% in size
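FRET quenching reversal measured ClpP activation: 10 microg/mL B. subtilis ClpP at pH 8 with the FRET-FV decapeptide, read at 430 nm after 320 nm excitation. The 20-min minus 0-min signal was scaled between DMSO/no-enzyme wells and ADEP (5.8 microM final).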
Active calls of the source: *; ? = inconclusive; . = no result shown; ! = not active in a repeat; [ ] = dose if it differs, or a comment. A selection: hits, their analogues and other compounds. The true share with any hit is near 2%. Unless noted, calls come from the whole dose curve; as a rule, active = well fitted curve in the direction sought with a large enough effect; inconclusive = small, poorly fitted or top-dose-only effect, or another doubt; inactive = no such curve, though single readings can be large; an effect the other way counts as inactive or inconclusive.

SMILES	NPSR antag	IL2 activator	PKM2 act	ClpP mod
Cc1cccc(NC(=S)N/C(=N/S(=O)(=O)c2ccccc2)c2ccccc2)c1	-15%[46.1 µM]	-3	6%	2.2µM*!
CCOC(=O)c1c(NC(=O)c2cc3nc(-c4ccc(OC)cc4)cc(C(F)(F)F)n3n2)sc2c1CCC(C)C2 (stereo unspecified)	.	.	.	32µM*
CCc1nc2sc(C#N)c(N)c2c2c1CCCC2	.	-2	.	28µM*
Oc1c(C(c2cccs2)N2CCN(c3ccccc3)CC2)ccc2cccnc12 (stereo unspecified)	16µM*	.	20%	.
Cc1cc(NC(=O)c2ccc3c(c2)OCCO3)cc(-c2nc3ccccc3o2)c1O	.	.	.	0%
Cc1cc(C)c(NC(=S)NCCO)c(C)c1	-26%	0	0%	1%
COc1ccc(S(=O)(=O)N2CCC[C@H]2C(=O)NC2=NCCS2)cc1	-3%[46.1 µM]	-3	1%	1%
COc1cc(CNCCc2ccccc2)ccc1OCC(=O)NC(C)(C)C	0%[46.1 µM]	0	-1%	1%
CC1=CC(c2ccccc2)n2nc(N3C(=O)C4CC=CCC4C3=O)nc2N1 (stereo unspecified)	-6%[7.67 µM]	-1	5%	2.2µM*
CCCOc1ccc(-c2nnc(-c3ccco3)o2)cc1	-20%[46.1 µM]	-1	3%	40µM*
N=c1c(C(=O)NC2CCCCC2)cc2c(=O)n3ccccc3nc2n1Cc1cccnc1	.	3	.	.
CC(C)c1ccc(Nc2ncnc3onc(-c4ccc(F)cc4)c23)cc1	.	.	.	22µM*
CC(=O)N/C(=C/c1ccccc1)c1sc2ccccc2[n+]1CCCCI	.	.	.	1%
O=C(CCn1c(=O)[nH]c2ccsc2c1=O)N1CCc2ccccc2C1	-13%[46.1 µM]	0	-15%	-3%
CCOC(=O)C1(Cc2cccc(OC)c2)CCN(Cc2cccn2-c2nccs2)CC1	22%	0	1%	.
COc1ccc(C2C(C(C)=O)=C(C)Nc3ncnn32)cc1OC (stereo unspecified)	-3%[46.1 µM]	-2	-4%	1%
Cc1cc(C(=O)CSc2nc3ccc(Cl)cc3[nH]2)c(C)n1C	-19%[46.1 µM]	-1	16µM*	-5%
COc1cccc(CNC(=O)N2CCN(S(=O)(=O)c3ccc(Cl)cc3)CC2)c1	.	0	14µM*	.
CCOC(=O)c1cc(C(=O)NN)c(C)nc1C	6%	-1	-1%	-4%
CC(C)c1ccc(S(=O)(=O)c2nnn3c2nc(N2CCCCC2)c2sccc23)cc1	.	.	.	25µM*
Cc1ccc(-n2nc(CO)c(C(=O)NC(C)c3ccccc3)n2)cc1C (stereo unspecified)	.	.	.	35µM*
COc1ccc(-c2nc(CS(=O)CC(=O)NCCc3ccccc3)c(C)o2)cc1OC (stereo unspecified)	.	.	.	16µM*
NC(=O)c1ccc(NC(=O)c2cccc3c2OCCCO3)cc1	-14%	-3	0%	.
CCc1ccccc1Nc1ncnc2c1cnn2-c1ccc(C)cc1C	.	.	.	-7%
O=C(Nc1ccc(NC(=O)c2cc3ccccc3o2)cc1)c1ccco1	.	-1	.	.
SMILES	NPSR antag	IL2 activator	PKM2 act	ClpP mod
C#CC1(O)CCC2C3CCc4cc(O)cc(C)c4C3CCC21C (stereo unspecified)	.	-6	.	32µM*
CCCN=Cc1ccc(O)cc1	8%	1	2%	.
NNC(=O)c1sc2cc(C(F)(F)F)cnc2c1-c1cccs1	-8%	0	0%	.
COc1ccc2c(/C=C/c3cc[n+](C)cc3)c[nH]c2c1	.	28	.	0%
COC(=O)c1ccc(C2C(C#N)=C(C)NC3=C2C(=O)CC(C)(C)C3)cc1 (stereo unspecified)	-14%[46.1 µM]	-3	-4%	22µM*
COc1cccc(C(=O)N2CCN(c3nc4cc(C)cc(C)c4cc3C#N)CC2)c1	.	0	.	?
CCOc1ccc(NC(=O)CSc2ncn[nH]2)c([N+](=O)[O-])c1	21%	0	16µM*	1%
O=S(=O)(Nc1nccs1)c1ccc(NS(=O)(=O)c2cccs2)cc1	-5%[46.1 µM]	-1	4.5µM*	0%
